Rows were chosen to be rich in hits. Some 3.3% of all compounds tested hit in one or more screens of this group.
ERa SRC1 inh = ER-alpha (human) coactivator binding inhibition | TR-FRET ER-alpha LBD / SRC-1 peptide, estradiol-bound | inhibition, % at 25.6 µM | 86,000 compounds, 1.7% hits | P03372; in the data active = inhibition above about 50%;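 also: 0% = receptor plus peptide control and 100% = peptide only without receptor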
ERa coact pot = enhances coactivator binding to human estrogen receptor alpha | P03372 | TR-FRET ERalpha-LBD/SRC-Cy5 coactivator binding, 2 h; 100 = basal binding, no effect | coactivator binding (% of control), % at 25.6 µM | 86,000 compounds, 1.3% hits | AID 639; in the data active = activity above about 200%;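 also: binding measured in presence of low estradiol as agonist stimulus; 0% = peptide alone without receptor and 100% = receptor with peptide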
ERb coact inh = ER-beta (human) coactivator binding inhibition | Q92731 | TR-FRET ER-beta LBD / SRC1-Cy5 peptide binding; receptor agonist-loaded with 1 µM estradiol | inhibition, % at 25.6 µM | 86,000 compounds, 1.3% hits;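 active = compounds whose percent inhibition of the receptor-coactivator binding signal exceeds about 50% in the single-dose screen, limit read from the data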;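 also: 0% = receptor plus peptide wells without compound and 100% = peptide-only wells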
Target sequence (Q92731 whole entry, looked up, the tested form may be a part): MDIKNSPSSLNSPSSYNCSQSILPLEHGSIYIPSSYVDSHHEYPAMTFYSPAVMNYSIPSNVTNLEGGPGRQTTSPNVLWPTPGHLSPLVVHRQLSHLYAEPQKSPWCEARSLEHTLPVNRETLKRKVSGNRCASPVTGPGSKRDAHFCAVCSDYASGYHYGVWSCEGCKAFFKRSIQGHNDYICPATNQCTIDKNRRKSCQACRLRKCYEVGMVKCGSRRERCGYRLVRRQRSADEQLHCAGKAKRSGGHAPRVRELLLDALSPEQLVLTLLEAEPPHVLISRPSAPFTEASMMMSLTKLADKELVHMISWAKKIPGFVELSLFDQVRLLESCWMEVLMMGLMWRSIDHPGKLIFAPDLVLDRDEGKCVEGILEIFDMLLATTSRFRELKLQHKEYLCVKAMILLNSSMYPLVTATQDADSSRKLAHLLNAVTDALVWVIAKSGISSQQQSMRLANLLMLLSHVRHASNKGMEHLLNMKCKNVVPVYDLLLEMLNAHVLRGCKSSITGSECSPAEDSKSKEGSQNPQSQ
FAK inh = inhibitors of human focal adhesion kinase | biochemical FAK kinase activity assay | 97,000 compounds, 0.84% hits | inhibition, %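 (tested at 7 µM)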 | Q05397 | AID 727;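 also: 0% = DMSO and 100% = reference compound high control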
Smad3 inh = Smad3 (human) transcription factor binding inhibition; P84022; TR-FRET Smad3/Dy647-FoxH1 peptide binding, europium anti-His; inhibition, % at 25 µM; 88,000 compounds, 0.29% hits;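 active = compounds that reduce the energy-transfer binding signal between the protein and its labelled peptide by more than half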;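 also: 0% = Smad3 plus labelled peptide maximal FRET and 100% = peptide-only background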
FAK inh conf = confirmation of human focal adhesion kinase (FAK) inhibitors; shares compounds with FAK inh; FAK kinase biochemical inhibition assay; inhibition, % at 7 µM; 750 compounds, 28% hits
* marks the source's active call; other numbers are inactive results; . = no result shown; [ ] = dose if it differs, or a comment. Rule as the data show it, unless noted: active = inhibition above about 19%; inactive = the rest.

SMILES	ERa SRC1 inh	ERa coact pot	ERb coact inh	FAK inh	Smad3 inh	FAK inh conf
Cn1cnc([N+](=O)[O-])c1SCC(=O)O	.	.	.	.	-6	.
O=C(O)[C@@H]1[C@H]2C[C@@H]3[C@@H](OC(=O)[C@@H]31)[C@H]2Br	.	.	.	.	-9	.
COC(=O)c1ccc2c(c1O)C(=O)c1ccccc1C2=O	.	.	.	9	.	.
COCCNC(=O)C(c1ccc(C)o1)N(C(=O)c1snc(C(N)=O)c1N)c1cc(C)cc(C)c1 (stereo not given)	4	96	99*[fluorescence artefact?]	23*	7	8
CCCOc1ccc2c3c(c(=O)oc2c1OCCC)CCCC3	-2	76	10	-3	4	.
COc1ccc(NC(=O)Cn2nnc(-c3ccccc3NC(=O)C3CC3)n2)cc1	5	106	4	.	6	.
O=C(Oc1ccccc1)c1c(Cl)cccc1P(=O)(O)O	-3	104	-8	76*	-8	58*
CN1C(=O)/C(=C/c2cn(CC(=O)N3CCCCC3)c3ccccc23)c2ccccc21	-10	96	48	26*	7	28*
O=C(Oc1ccccc1Cl)c1ccccc1P(=O)(O)O	5	98	10	72*	-2	68*
O=C(Cn1ncn2c(cc3ccccc32)c1=O)NCCC1=CCCCC1	5	120	-1	2	10	.
CCCSC1=N/C(=C\c2ccsc2)C(=O)S1	.	.	.	-1	.	.
O=c1cc(CSc2nnc(-c3cccs3)n2Cc2ccccc2)nc2sc3ccccc3n12	75*[fluorescence artefact?]	96	65*	31*	8	4
CC(c1ccccc1)N1CCn2c(nc3cc(NC(=O)c4cccs4)ccc32)C1 (stereo not given)	0	81	3	3	-2	.
CC1CCCC(C)N1C(=O)Cn1cc(/C=C2/C(=O)Nc3ccccc32)c2ccccc21 (stereo not given)	-5	100	0	5	-2	.
O=C(c1ccc(S(=O)(=O)Nc2ccc(F)cc2)cc1)N1CCN(C(=O)c2ccco2)CC1	-2	98	-8	27*	7	-1
COc1ccc2nc(-c3cccc(N)c3)[nH]c2c1	-2	111	3	2	10	.
CSc1nc(N(C)CCO)c2sc3nc(-c4ccco4)c4c(c3c2n1)CCC4	.	.	.	36*	.	-1
Cc1ccc(C2NC(=O)NC3=C2CCc2ccccc23)cc1 (stereo not given)	14	86	8	19*	5	-2
COC(=O)c1c(C)oc2ccc(NS(=O)(=O)c3cccs3)cc12	11	83	1	24*	9	12
N#CC(=C1N=c2ccccc2=N1)c1c(O)[nH]c2ccccc12	.	.	.	0	.	.
CCc1ccc(CNc2ccc(O)cc2)cc1	26	71	56*[fluorescence artefact?]	56*	2	4
Cc1cc2ncn(S(=O)(=O)N(C)C)c2cc1C	3	92	-5	19*	2	5
CC(C)(C)N1C(=O)Cc2c1nc(N)c1c(N)nc(N3CCCCC3CO)c(C#N)c21 (stereo not given)	4	109	20	56*	10	0
O[C@@H](c1cc(-c2ccccc2)nc2c1ccc1ccccc12)[C@@H]1CCCCN1	.	.	.	.	15	.
CC1(C)CCCN(C(=O)c2coc(=O)c(Br)c2)C1	90*[fluorescence artefact?]	14	83*	46*	61*	68*
SMILES	ERa SRC1 inh	ERa coact pot	ERb coact inh	FAK inh	Smad3 inh	FAK inh conf
[O-][N+]1(CC[N+]2([O-])CCCCC2)CCCCC1	.	.	.	.	-8	.
CCOC(=O)c1c(N)sc2c(O)c(Br)ccc12	-1	81	12	19*	-1	1
O=C(O)C(Sc1ccc(Cl)cc1)Sc1ccc(Cl)cc1	.	.	.	.	-2	.
COc1ccc(Cc2nc3ccc(S(=O)(=O)N4CCOCC4)cc3[nH]2)cc1	60*	97	-7	95*	-5	1
CCOC(=O)C1=C(C)Nc2nnnn2C1c1ccc(OC)c(Br)c1 (stereo not given)	-8	141	-3	3	-2	.
O=C(COC(=O)c1ccc(S(=O)(=O)N2CCOCC2)cc1)Nc1nc(-c2ccccc2)cs1	26	139	35	-6	9	.
NS(=O)(=O)c1ccc(C(=O)O)cc1	-1	140	1	.	6	.
COc1ccc(-n2nc(C(=O)NCC(=O)NCC3CCCO3)c3ccccc3c2=O)cc1Cl (stereo not given)	.	.	.	-1	.	.
Clc1ccc(CSCc2ccc(Cl)cc2Cl)c(Cl)c1	.	.	.	.	-3	.
CCc1nc(Sc2nc(C)cc(C)n2)c2oc3ccccc3c2n1	10	92	6	22*	8	5
O=C(NNC(=O)c1cc2cc3ccccc3nc2s1)c1ccc(F)cc1	.	.	.	26*	.	3
Cc1ccc(OC(=O)c2ccccc2P(=O)(O)O)cc1	-9	99	-5	50*	12	44*
CCOC(=O)c1cnc(-n2nc(C)cc2C)nc1NCc1ccccc1	15	102	3	0	7	.
CCCCN(c1ccccc1)c1ncnc2c1cnn2C	.	.	.	.	-3	.
COCCNC(=O)C(C)OC(=O)c1cc2occc2n1C (stereo not given)	10	102	26	-1	9	.
O=C(NCc1ccccc1)c1ccc(=O)[nH]n1	0	114	-5	.	-2	.
C[C@H](CCC(=O)NN)[C@@H]1CC[C@@H]2[C@H]3CC[C@H]4C[C@@H](O)CC[C@]4(C)[C@@H]3CC[C@]21C	.	.	.	.	7	.
CCc1nc(SCCO)c2oc3ccccc3c2n1	-29	101	-9	7	20	.
Cc1cccc(C)c1NC(=O)CSc1nnc(-c2ccco2)c(-c2ccco2)n1	84*[fluorescence artefact?]	11	83*[fluorescence artefact?]	35*	-4	10
COc1cc(C2Nc3ccc4ncccc4c3C3=C2C(=O)CCC3)cc(OC)c1O (stereo not given)	2	83	3	48*	-2	29*
Cn1c(Sc2ccc(-c3cccnc3)n2C)ccc1-c1cccnc1	.	.	.	.	-2	.
CC(C)[C@H](N=Cc1ccccc1O)C(=O)O	.	.	.	.	-4	.
COC(=O)c1ccccc1NC(=O)NCc1ccco1	0	93	14	-2	-4	.
CCC(C)n1cnc2c(c1=O)c1nc3ccccc3nc1n2Cc1ccc2c(c1)OCO2 (stereo not given)	2	123	11	-4	20	.
Cc1cc(C(=O)CSC(=S)SC(C)(C)C)ccc1Cl	.	.	.	.	16	.
O=C(N/N=C/c1cccc(F)c1)c1cc(-c2ccco2)nc2ccccc12	.	.	.	68*	.	36*
N=c1c(C(=O)NCc2ccco2)cc2c(=O)n3ccccc3nc2n1Cc1ccccc1	47	72	35	0	0	.

Compound activity from PubChem.
